# According to PubChem BioAssay AID1159580 (chemical genetic matrix, 2015):
# Screen size: about 5,500 compounds; about 2,000 (36%) were called active. Another 18% or so got no clear call; they are omitted. The list shows a part of the results. Values without a mark were called inactive. Cut-off read from the data, not from the text of the source: active = normalized growth mostly below about 0.91 (no sharp cut-off); inconclusive = no clear call, values can overlap the other calls; inactive = mostly above about 0.92.
# Test: chemical genetic growth profiling, strain panel (AID 1159580);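 note: tested at 20 µM; growth read once vehicle control cultures reached saturation at 30 °C; 1 = growth at the plate median or of vehicle wells; lower values mean less growth of the strain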
# Conditions: S. cerevisiae deletion strains, growth OD
# [1] = locus YAR019C, strain CDC15, active compounds read low
# [2] = locus YBL105C, strain PKC1, active compounds read low
# [3] = locus YBR135W, strain CKS1, active compounds read low
# [4] = locus YBR136W, strain MEC1, active compounds read low
# [5] = locus YBR160W, strain CDC28, active compounds read low
# [6] = locus YDL017W, strain CDC7, active compounds read low
# [7] = locus YDL028C, strain MPS1, active compounds read low
# [8] = locus YDL101C, strain DUN1, active compounds read low
# [9] = locus YDL108W, strain KIN28, active compounds read low
# [10] = locus YDL132W, strain cdc53, active compounds read low
# [11] = locus YDL214C, strain PRR2, active compounds read low
# [12] = locus YDR052C, strain DBF4, active compounds read low
# [13] = locus YDR054C, strain cdc34, active compounds read low
# [14] = locus YDR226W, strain ADK1, active compounds read low
# [15] = locus YDR477W, strain SNF1, active compounds read low
# [16] = locus YER123W, strain YCK3, active compounds read low
# [17] = locus YER133W, strain GLC7, active compounds read low
# [18] = locus YFL009W, strain cdc4, active compounds read low
# [19] = locus YFL029C, strain CAK1, active compounds read low
# [20] = locus YFR003C, strain YPI1, active compounds read low
# [21] = locus YFR019W, strain FAB1, active compounds read low
# [22] = locus YFR028C, strain CDC14, active compounds read low
# [23] = locus YGR040W, strain KSS1, active compounds read low
# [24] = locus YGR052W, strain FMP48, active compounds read low
# [25] = locus YGR092W, strain DBF2, active compounds read low
# [26] = locus YHR030C, strain SLT2, active compounds read low
# [27] = locus YHR079C, strain IRE1, active compounds read low
# [28] = locus YHR082C, strain KSP1, active compounds read low
# [29] = locus YHR205W, strain SCH9, active compounds read low
# [30] = locus YIL147C, strain SLN1, active compounds read low
# [31] = locus YJL095W, strain BCK1, active compounds read low
# [32] = locus YJL128C, strain PBS2, active compounds read low
# [33] = locus YJL157C, strain FAR1, active compounds read low
# [34] = locus YJR016C, strain ILV3, active compounds read low
# [35] = locus YJR066W, strain TOR1 (second series), active compounds read low
# [36] = locus YJR066W, strain TOR1, active compounds read low
# [37] = locus YKL048C, strain ELM1, active compounds read low
# [38] = locus YKL067W, strain YNK1, active compounds read low
# [39] = locus YKL101W, strain HSL1, active compounds read low
# [40] = locus YKL193C, strain SDS22, active compounds read low
# [41] = locus YKL203C, strain TOR2, active compounds read low
# [42] = locus YLR113W, strain HOG1, active compounds read low
# [43] = locus YLR133W, strain CKI1, active compounds read low
# [44] = locus YLR403W, strain SFP1, active compounds read low
# [45] = locus YML070W, strain DAK1, active compounds read low
# [46] = locus YMR001C, strain CDC5, active compounds read low
# [47] = locus YMR205C, strain PFK2 (second series), active compounds read low
# [48] = locus YMR277W, strain FCP1, active compounds read low
# [49] = locus YNL006W, strain LST8, active compounds read low
# [50] = locus YNL020C, strain ARK1, active compounds read low
# [51] = locus YNL161W, strain CBK1, active compounds read low
# [52] = locus YNL183C, strain NPR1, active compounds read low
# [53] = locus YNL207W, strain RIO2, active compounds read low
# [54] = locus YNL222W, strain SSU72, active compounds read low
# [55] = locus YNL307C, strain MCK1 (second series), active compounds read low
# [56] = locus YOL078W, strain AVO1, active compounds read low
# [57] = locus YOL136C, strain PFK27, active compounds read low
# [58] = locus YOR061W, strain CKA2, active compounds read low
# [59] = locus YOR119C, strain RIO1, active compounds read low
# [60] = locus YOR231W, strain MKK1, active compounds read low
# [61] = locus YOR329C, strain SCD5, active compounds read low
# [62] = locus YPL031C, strain PHO85, active compounds read low
# [63] = locus YPL153C, strain RAD53, active compounds read low
# [64] = locus YPL204W, strain HRR25, active compounds read low
# [65] = locus YPL209C, strain IPL1, active compounds read low
# [66] = locus YPL256C, strain CLN2, active compounds read low
# [67] = locus YPR025C, strain CCL1, active compounds read low
# [68] = locus YPR106W, strain ISR1, active compounds read low
# [69] = locus YPR111W, strain DBF20, active compounds read low
# [70] = strain NNK1, active compounds read low
# [71] = strain TSCII, active compounds read low
smiles,measurement,setting,value
Cc1cc(/C(N)=N\OC(=O)C(C)(C)C)cc(/C(N)=N\OC(=O)C(C)(C)C)c1,normalized growth,[1],0.977
same,normalized growth,[2],0.985
same,normalized growth,[3],0.992
same,normalized growth,[4],0.969
same,normalized growth,[5],0.98
same,normalized growth,[6],0.989
same,normalized growth,[7],0.949
same,normalized growth,[8],0.985
same,normalized growth,[9],0.983
same,normalized growth,[10],0.987
same,normalized growth,[11],0.968
same,normalized growth,[12],0.996
same,normalized growth,[13],0.985
same,normalized growth,[14],0.979
same,normalized growth,[15],0.991
same,normalized growth,[16],0.974
same,normalized growth,[17],0.977
same,normalized growth,[18],0.982
same,normalized growth,[19],0.986
same,normalized growth,[20],0.989
same,normalized growth,[21],0.979
same,normalized growth,[22],0.983
same,normalized growth,[23],0.979
same,normalized growth,[24],1.02
same,normalized growth,[25],1.02
same,normalized growth,[26],0.904
same,normalized growth,[27],1.02
same,normalized growth,[28],1.06
same,normalized growth,[29],0.974
same,normalized growth,[30],0.964
same,normalized growth,[31],0.992
same,normalized growth,[32],0.937
same,normalized growth,[33],1
same,normalized growth,[34],0.993
same,normalized growth,[35],0.962
same,normalized growth,[36],1
same,normalized growth,[37],0.987
same,normalized growth,[38],0.953
same,normalized growth,[39],0.954
same,normalized growth,[40],0.983
same,normalized growth,[41],1.08
same,normalized growth,[42],0.858 (active)
same,normalized growth,[43],1
same,normalized growth,[44],0.997
same,normalized growth,[45],0.966
same,normalized growth,[46],0.969
same,normalized growth,[47],0.991
same,normalized growth,[48],0.972
same,normalized growth,[49],0.984
same,normalized growth,[50],0.989
same,normalized growth,[51],0.988
same,normalized growth,[52],1.03
same,normalized growth,[53],0.989
same,normalized growth,[54],0.979
same,normalized growth,[55],0.947
same,normalized growth,[56],0.992
same,normalized growth,[57],0.962
same,normalized growth,[58],1
same,normalized growth,[59],1.03
same,normalized growth,[60],1
same,normalized growth,[61],0.99
same,normalized growth,[62],0.997
same,normalized growth,[63],0.965
same,normalized growth,[64],0.969
same,normalized growth,[65],0.991
same,normalized growth,[66],0.922
same,normalized growth,[67],0.989
same,normalized growth,[68],0.978
same,normalized growth,[69],0.954
same,normalized growth,[70],0.982
same,normalized growth,[71],0.967
Cn1ncc(C(=O)O/N=C(/N)c2cc(C(F)(F)F)cc(C(F)(F)F)c2)c1-n1cccc1,normalized growth,"locus YAL013W, strain DEP1, active compounds read low",1.02
same,normalized growth,"locus YBR229C, strain ROT2, active compounds read low",1.01
same,normalized growth,[8],1.01
same,normalized growth,"locus YDL134C, strain PPH21, active compounds read low",1.02
same,normalized growth,"locus YDR150W, strain NUM1, active compounds read low",0.963
same,normalized growth,"locus YEL061C, strain CIN8, active compounds read low",0.999
same,normalized growth,"locus YGR078C, strain PAC10, active compounds read low",1
same,normalized growth,[26],0.972
same,normalized growth,"locus YHR087W, strain rtc3, active compounds read low",0.996
same,normalized growth,"locus YJR043C, strain POL32, active compounds read low",0.999
same,normalized growth,"locus YJR075W, strain HOC1, active compounds read low",0.972
same,normalized growth,"locus YKL190W, strain CNB1, active compounds read low",1.01
same,normalized growth,"locus YLR039C, strain RIC1, active compounds read low",0.958
same,normalized growth,"locus YLR058C, strain SHM2 (second series), active compounds read low",1
same,normalized growth,"locus YLR085C, strain ARP6, active compounds read low",0.984
same,normalized growth,"locus YLR262C, strain YPT6, active compounds read low",1.03
same,normalized growth,"locus YML094W, strain GIM5, active compounds read low",0.988
same,normalized growth,"locus YMR219W, strain ESC1, active compounds read low",1
same,normalized growth,"locus YMR263W, strain SAP30, active compounds read low",0.934
same,normalized growth,"locus YMR307W, strain GAS1, active compounds read low",1.03
same,normalized growth,"locus YNL153C, strain GIM3, active compounds read low",0.996
same,normalized growth,"locus YNL298W, strain CLA4 (second series), active compounds read low",1.02
same,normalized growth,"locus YNL322C, strain KRE1, active compounds read low",0.991
same,normalized growth,"locus YNR030W, strain Alg12, active compounds read low",1.02
same,normalized growth,"locus YOL006C, strain TOP1, active compounds read low",0.98
same,normalized growth,"locus YPL055C, strain LGE1, active compounds read low",0.88
same,normalized growth,"locus YPL241C, strain CIN2, active compounds read low",0.935
same,normalized growth,"locus YPR135W, strain CTF4, active compounds read low",0.961
COc1c(Br)csc1C(=O)O/N=C(/N)c1cc(C(F)(F)F)cc(C(F)(F)F)c1,normalized growth,[1],0.994
same,normalized growth,[2],0.981
same,normalized growth,[3],0.99
same,normalized growth,[4],0.988
same,normalized growth,[5],0.979
same,normalized growth,[6],0.985
same,normalized growth,[7],0.988
same,normalized growth,[8],0.954
same,normalized growth,[9],0.987
same,normalized growth,[10],0.989
same,normalized growth,[11],1.05
same,normalized growth,[12],0.99
same,normalized growth,[13],0.989
same,normalized growth,[14],0.986
same,normalized growth,[15],1.05
same,normalized growth,[16],0.999
same,normalized growth,[17],1.03
same,normalized growth,[18],0.995
same,normalized growth,[19],0.96
same,normalized growth,[20],0.988
same,normalized growth,[21],1
same,normalized growth,[22],0.987
same,normalized growth,[23],1.06
same,normalized growth,[24],1.1
same,normalized growth,[25],1
same,normalized growth,[26],1.1
same,normalized growth,[27],1.07
same,normalized growth,[28],1.14
same,normalized growth,[29],1.03
same,normalized growth,[30],0.993
same,normalized growth,[31],1.09
same,normalized growth,[32],0.956
same,normalized growth,[33],1.01
same,normalized growth,[34],0.979
same,normalized growth,[35],0.99
same,normalized growth,[36],1.15
same,normalized growth,[37],1.01
same,normalized growth,[38],1.01
same,normalized growth,[39],1.05
same,normalized growth,[40],0.987
same,normalized growth,[41],1.14
same,normalized growth,[42],1.02
same,normalized growth,[43],1.03
same,normalized growth,[44],1.05
same,normalized growth,[45],1.04
same,normalized growth,[46],0.989
same,normalized growth,[47],0.999
same,normalized growth,[48],0.99
same,normalized growth,[49],0.995
same,normalized growth,[50],1.03
same,normalized growth,[51],0.982
same,normalized growth,[52],1.03
same,normalized growth,[53],0.989
same,normalized growth,[54],0.985
same,normalized growth,[55],1.05
same,normalized growth,[56],0.986
same,normalized growth,[57],1.03
same,normalized growth,[58],0.97
same,normalized growth,[59],1.13
same,normalized growth,[60],1.03
same,normalized growth,[61],0.995
same,normalized growth,[62],1.06
same,normalized growth,[63],1.04
same,normalized growth,[64],1.07
same,normalized growth,[65],0.985
same,normalized growth,[66],1.01
same,normalized growth,[67],0.987
same,normalized growth,[68],0.967
same,normalized growth,[69],0.964
same,normalized growth,[70],1
same,normalized growth,[71],0.993
